Measured values: PubChem BioAssay AID651710 (Broad Institute, 2012)
Values joined by “and” are separate entries in the source; they are usually repeats but may differ in a detail not shown here. Equal values may be shown once. Hit rate of the full screen: of about 360,000 compounds, about 1,600 (0.44%) were called active. This is one part of a sample in which actives are shown more often than they occur.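 The calls were made as follows: active = every replicate showing at least 50% inhibition; inconclusive = mean inhibition at least 50% but not in every replicate; inactive = the rest.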

target: DNA repair protein RAD52 homolog (Homo sapiens) (UniProt P43351); assay: blockers of RAD52 strand annealing activity – biochemical, FRET, single point, set 2, primary screen (AID 651710); conditions: recombinant RAD52 DNA annealing, FRET fluorescence; at 18.7 µM; active compounds read high
Sequence (P43351 whole entry, looked up): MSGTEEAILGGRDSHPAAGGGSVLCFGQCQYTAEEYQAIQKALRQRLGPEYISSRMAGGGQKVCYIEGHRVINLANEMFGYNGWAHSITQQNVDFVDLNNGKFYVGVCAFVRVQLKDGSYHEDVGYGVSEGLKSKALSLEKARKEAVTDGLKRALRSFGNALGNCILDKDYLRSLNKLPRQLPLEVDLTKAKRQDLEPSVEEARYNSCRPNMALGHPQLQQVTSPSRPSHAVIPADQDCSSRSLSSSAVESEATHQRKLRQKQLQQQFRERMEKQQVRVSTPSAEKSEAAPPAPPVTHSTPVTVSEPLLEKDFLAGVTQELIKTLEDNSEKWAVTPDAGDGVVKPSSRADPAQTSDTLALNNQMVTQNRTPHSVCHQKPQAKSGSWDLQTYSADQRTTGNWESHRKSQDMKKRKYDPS

inhibition, active:
COc1cccc(NC(=O)Nc2ccc3c(c2)C(=O)N(C)C[C@@H](OC)[C@H](C)CN(CC2CC2)[C@H](C)CO3)c1 58.2%, NCCCNC(=S)NCCCN(Cc1ccc(Cl)cc1)c1ccc(Br)cn1 95%, CC(=O)Nc1ccc(CNc2nc(NCCN(C)C)nc3cc(-c4ccccc4)sc23)cc1 98.5%, CCC1CCCCN1CCCNC(=O)c1cc2c(Cl)nc3ccccc3c2s1 (stereo not given) 64.2%, C[C@@H]1CN([C@@H](C)CO)C(=O)Cc2cc(NC(=O)CCCN(C)C)ccc2O[C@@H]1CN(C)Cc1ccc(-c2ccccc2)cc1 86.8%, CCN(CC)CCN(C(=O)c1ccc2c(c1)CCCC2)c1nc2c(OC)cccc2s1 53.9%, Cc1cc(C)c2nc3nc(C)cc(C)c3c(N)c2c1 91%, CN(C)CCNC(=O)c1cccc(-c2cnc3c(NC=O)cc(-c4cccc(C(F)(F)F)c4)cn23)c1 67%, NC(N)=Nc1nc(-c2ccccc2)c2cc(Cl)ccc2n1 84.7%, CN(C)CCNC(=O)c1ccc(-c2cn3c(-c4ccc(Oc5ccccc5)cc4)cnc3cn2)cc1 85.7%, Nc1ccc(OCC(O)C[n+]2ccc(CCS(=O)(=O)[O-])cc2)cc1 (stereo not given) 58.1%

inhibition, inactive:
CCCc1ccc(OCC(O)CN2CCN(C(=O)OCC)CC2)cc1 (stereo not given) -8.19%, Cc1cc(N2CCN(C)CC2)nc2ccc(NC(=S)N3CCOCC3)cc12 46.4%, CC(=O)N(C)C[C@@H]1Oc2cc(-c3ccncc3)ccc2S(=O)(=O)N([C@@H](C)CO)C[C@H]1C 3.3%, COc1cccc(S(=O)(=O)Nc2ccc3c(c2)[C@@H]2C[C@@H](CC(=O)NCc4ccc(Cl)cc4)O[C@H](CO)[C@@H]2O3)c1 10.3%, O=C(C1CCCC1)N1[C@H](CO)[C@H]2c3ccccc3N(S(=O)(=O)c3ccccc3)C[C@H]21 -8.44%, O=C(C1CCCC1)N1[C@H](CO)[C@@H](c2ccccc2)C12CN(CCC(F)(F)F)C2 6.31%, Cn1cnc(S(=O)(=O)N[C@H]2C=C[C@H](CC(=O)NCC3CCCCC3)O[C@@H]2CO)c1 2.08%, COCCOC(=O)N1C(=O)[C@@]2(c3cc(C#CCNC(N)=O)ccc31)[C@H](C(=O)N1CCN(c3ncccn3)CC1)[C@H]1C(=O)O[C@H](c3ccccc3)[C@H](c3ccccc3)N1[C@@H]2c1ccccc1OCCO 31.5%, C[C@@H]1CCCCO[C@@H](CN(C)S(=O)(=O)c2ccc(F)cc2)[C@@H](C)CN([C@@H](C)CO)C(=O)c2cc(NS(=O)(=O)c3cccs3)ccc2O1 -29.4%, C[C@@H]1CCCCO[C@H](CN(C)S(=O)(=O)c2cccs2)[C@H](C)CN([C@@H](C)CO)C(=O)c2cc(NS(=O)(=O)c3cccs3)ccc2O1 -2.6%, CO[C@H]1CN(C)C(=O)c2ccc(NC(C)=O)cc2OC[C@H](C)N(CC2CC2)C[C@@H]1C 5.82%, COc1ccccc1CNC(=O)Cn1cc2c(n1)CCCC2 -14%, COc1ccc(NC(=O)N(C)C[C@@H]2Oc3c(NS(C)(=O)=O)cccc3C(=O)N([C@H](C)CO)C[C@H]2C)cc1 1.83%, C[C@@H]1CN([C@@H](C)CO)S(=O)(=O)c2ccc(/C=C/c3ccccc3)cc2O[C@H]1CN(C)C(=O)C1CC1 14.6%, CO[C@@H]1CN(C)C(=O)c2cc(NC(=O)C3CC3)ccc2OC[C@@H](C)N(Cc2ccc(F)cc2)C[C@@H]1C -6.33%, C[C@H](O)C#Cc1ccc([C@@H]2[C@H](CO)N3CCCCN(CC4CC4)C[C@@H]23)cc1 8.98%, O=C(Cc1ccccn1)N[C@@H]1CC[C@H](CCn2cc(-c3ccc(F)cc3)nn2)O[C@@H]1CO -0.234%, N#C[C@@H]1[C@@H](c2ccccc2C2=CCCC2)[C@H](CO)N1C(=O)NC1CCCC1 -0.746%, CCCc1cn(CC[C@H]2CC[C@@H](NC(=O)C3CCOCC3)[C@@H](CO)O2)nn1 -2.7%, CCCNC(=O)N(C)C[C@H]1Oc2cc(C#CC(C)(C)O)ccc2S(=O)(=O)N([C@H](C)CO)C[C@@H]1C -3.15%, O=C(CN1CCOCC1)N[C@@H]1CC[C@H](CCNS(=O)(=O)c2ccccc2F)O[C@H]1CO -13.5%, CO[C@@H]1CN(C)C(=O)c2ccc(NC(=O)C3CC3)cc2OC[C@@H](C)N(Cc2ccncc2)C[C@@H]1C 17%, Cc1noc(C)c1S(=O)(=O)Nc1ccc2c(c1)CC(=O)N([C@@H](C)CO)C[C@H](C)[C@H](CN(C)C(=O)Nc1ccccc1)O2 -0.934%, C[C@H](CO)N1C[C@H](C)[C@H](CN(C)C)Oc2ccc(NC(=O)Nc3ccc(F)cc3)cc2CC1=O -3.53%, CO[C@@H]1CN(C)C(=O)c2ccc(NC(C)=O)cc2OC[C@@H](C)N(Cc2ccc(-c3ccccn3)cc2)C[C@H]1C 20.8%, C[C@H]1CCCCO[C@H](CN(C)S(=O)(=O)c2ccc(F)cc2)[C@@H](C)CN([C@@H](C)CO)C(=O)c2cc(NS(=O)(=O)c3cn(C)cn3)ccc2O1 -9.68%, CNC(=O)c1cccc2nc3ccccc3nc12 2.55%, COCC(=O)Nc1ccc2c(c1)OC[C@H](C)NC[C@H](C)[C@H](OC)CN(C)C2=O -2.26%, C[C@@H]1CCCCO[C@@H](CN(C)C)[C@@H](C)CN([C@H](C)CO)C(=O)c2cc(NC(=O)c3ccncc3)ccc2O1 -19.4%, C[C@@H]1CN([C@H](C)CO)C(=O)CCCn2cc(nn2)CO[C@H]1CN(C)C(=O)Nc1ccc(N2CCCCC2)cc1 -12.3% and -1.13% and -23.2%, O=C(C1CCC1)N1C[C@@H]2N[C@H](C1)C2c1ccc(-c2cncnc2)cc1 (stereo not given in full) 17.7%, COCC(=O)N(C)C[C@@H]1Oc2ncc(C#Cc3ccccc3OC)cc2C(=O)N([C@@H](C)CO)C[C@H]1C 0.963%, CCCC(=O)Nc1ccc2c(c1)C(=O)N(C)C[C@H](OC)[C@@H](C)CN[C@H](C)CO2 -5.47%, Cc1ccc(-c2ccc3c(c2)O[C@H](CN(C)C)[C@@H](C)CN([C@@H](C)CO)S3(=O)=O)cc1 19.5%
